Source: the supplement of paper PMC11732987, “Enantioselective OTUD7B fragment discovery through chemoproteomics screening and high-throughput optimisation” (Communications Chemistry, 2025)

Key:
Test in all cases: log2 ratio of Biotin-Ahx-Ub-VS probe labelling (fragment/DMSO); higher = less target engagement (more negative = stronger competition), active = hit call of the paper (q ≤ 0.05, log2 ratio ≤ -1)
Conditions in all cases: compound concentration: 200 uM; treatment time: 3 h
OTUD6B = molecular target: T1, OTUD6B (UniProt Q8N6M0)
T1 sequence (whole entry): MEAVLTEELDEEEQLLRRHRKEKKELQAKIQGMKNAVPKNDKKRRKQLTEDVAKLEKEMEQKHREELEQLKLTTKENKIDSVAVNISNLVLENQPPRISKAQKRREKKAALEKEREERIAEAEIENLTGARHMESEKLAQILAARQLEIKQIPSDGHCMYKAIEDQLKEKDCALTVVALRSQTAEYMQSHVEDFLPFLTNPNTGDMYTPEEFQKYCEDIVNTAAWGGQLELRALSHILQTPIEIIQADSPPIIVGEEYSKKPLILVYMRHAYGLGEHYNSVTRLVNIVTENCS
Outline: (§1)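 Average log2 ratios of fragment over vehicle were obtained by unpaired t-test from global-median-normalised Spectronaut label-free quantities. Proteins with ≥2 unique peptides were included. HEK293T lysate (495 µg per sample) was treated in triplicate with fragment at 200 µM or vehicle for 3 h, then with Biotin-Ahx-Ub-VS at 0.5 µM final for 1 h, and labelled DUBs were NeutrAvidin-enriched and run by diaPASEF LC-MS/MS.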

OTUD7B = molecular target: T2, OTUD7B (UniProt Q6GQQ9)
T2 sequence (whole entry): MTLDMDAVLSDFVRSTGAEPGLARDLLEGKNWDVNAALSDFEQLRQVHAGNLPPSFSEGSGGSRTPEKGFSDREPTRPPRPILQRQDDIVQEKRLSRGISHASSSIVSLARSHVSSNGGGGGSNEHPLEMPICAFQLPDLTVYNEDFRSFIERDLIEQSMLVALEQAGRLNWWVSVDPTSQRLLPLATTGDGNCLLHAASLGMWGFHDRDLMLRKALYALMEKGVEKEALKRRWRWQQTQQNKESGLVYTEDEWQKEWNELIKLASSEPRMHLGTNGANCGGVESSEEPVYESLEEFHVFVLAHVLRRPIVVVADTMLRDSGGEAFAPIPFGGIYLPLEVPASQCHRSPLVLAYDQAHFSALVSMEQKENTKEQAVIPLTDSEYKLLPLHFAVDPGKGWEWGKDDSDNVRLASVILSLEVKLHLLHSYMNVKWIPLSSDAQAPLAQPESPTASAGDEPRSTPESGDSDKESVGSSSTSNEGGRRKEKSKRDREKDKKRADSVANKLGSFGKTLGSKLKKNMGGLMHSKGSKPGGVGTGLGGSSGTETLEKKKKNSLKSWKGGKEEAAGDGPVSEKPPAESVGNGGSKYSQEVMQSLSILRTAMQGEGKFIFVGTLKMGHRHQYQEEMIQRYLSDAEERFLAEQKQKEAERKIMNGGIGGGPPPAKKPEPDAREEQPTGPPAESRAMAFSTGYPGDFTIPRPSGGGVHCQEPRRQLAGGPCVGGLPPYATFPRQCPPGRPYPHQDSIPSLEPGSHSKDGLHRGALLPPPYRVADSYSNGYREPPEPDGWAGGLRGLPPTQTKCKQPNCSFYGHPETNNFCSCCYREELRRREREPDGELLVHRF
Outline: as §1

PRPF8 = PRPF8 (UniProt Q6P2Q9)
Outline: as §1

PSMD7 = molecular target: T3, PSMD7 (UniProt P51665)
T3 sequence (whole entry): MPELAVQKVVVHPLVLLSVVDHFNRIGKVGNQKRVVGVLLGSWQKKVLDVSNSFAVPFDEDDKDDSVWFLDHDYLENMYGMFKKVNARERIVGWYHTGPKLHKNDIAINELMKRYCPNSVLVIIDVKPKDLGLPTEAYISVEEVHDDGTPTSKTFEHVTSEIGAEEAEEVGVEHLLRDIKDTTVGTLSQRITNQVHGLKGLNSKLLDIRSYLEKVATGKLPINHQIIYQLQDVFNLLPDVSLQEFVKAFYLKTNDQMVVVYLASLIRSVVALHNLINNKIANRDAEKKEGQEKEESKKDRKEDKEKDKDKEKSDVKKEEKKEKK
Outline: as §1

UCHL1 = UCHL1 (UniProt P09936)
Outline: as §1

UCHL3 = molecular target: T4, UCHL3 (UniProt P15374)
T4 sequence (whole entry): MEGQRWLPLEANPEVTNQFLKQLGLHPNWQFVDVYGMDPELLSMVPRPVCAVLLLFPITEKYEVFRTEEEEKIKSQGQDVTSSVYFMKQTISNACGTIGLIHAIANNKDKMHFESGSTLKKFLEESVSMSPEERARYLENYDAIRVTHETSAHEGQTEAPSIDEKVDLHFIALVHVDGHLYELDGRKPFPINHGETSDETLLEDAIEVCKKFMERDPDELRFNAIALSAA
Outline: as §1

UCHL5 = molecular target: T5, UCHL5 (UniProt Q9Y5K5)
T5 sequence (whole entry): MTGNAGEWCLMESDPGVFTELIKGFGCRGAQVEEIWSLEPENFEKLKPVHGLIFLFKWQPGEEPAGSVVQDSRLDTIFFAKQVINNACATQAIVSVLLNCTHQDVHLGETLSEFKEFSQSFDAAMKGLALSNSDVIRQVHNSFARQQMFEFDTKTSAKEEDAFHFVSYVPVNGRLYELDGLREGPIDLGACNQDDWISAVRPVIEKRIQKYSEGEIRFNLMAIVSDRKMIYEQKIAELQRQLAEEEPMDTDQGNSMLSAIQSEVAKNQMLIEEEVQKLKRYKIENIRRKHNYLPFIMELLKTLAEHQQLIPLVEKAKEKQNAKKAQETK
Outline: as §1

USP10 = USP10 (UniProt Q14694)
Outline: as §1

USP15 = molecular target: T6, USP15 (UniProt Q9Y4E8)
T6 sequence (whole entry): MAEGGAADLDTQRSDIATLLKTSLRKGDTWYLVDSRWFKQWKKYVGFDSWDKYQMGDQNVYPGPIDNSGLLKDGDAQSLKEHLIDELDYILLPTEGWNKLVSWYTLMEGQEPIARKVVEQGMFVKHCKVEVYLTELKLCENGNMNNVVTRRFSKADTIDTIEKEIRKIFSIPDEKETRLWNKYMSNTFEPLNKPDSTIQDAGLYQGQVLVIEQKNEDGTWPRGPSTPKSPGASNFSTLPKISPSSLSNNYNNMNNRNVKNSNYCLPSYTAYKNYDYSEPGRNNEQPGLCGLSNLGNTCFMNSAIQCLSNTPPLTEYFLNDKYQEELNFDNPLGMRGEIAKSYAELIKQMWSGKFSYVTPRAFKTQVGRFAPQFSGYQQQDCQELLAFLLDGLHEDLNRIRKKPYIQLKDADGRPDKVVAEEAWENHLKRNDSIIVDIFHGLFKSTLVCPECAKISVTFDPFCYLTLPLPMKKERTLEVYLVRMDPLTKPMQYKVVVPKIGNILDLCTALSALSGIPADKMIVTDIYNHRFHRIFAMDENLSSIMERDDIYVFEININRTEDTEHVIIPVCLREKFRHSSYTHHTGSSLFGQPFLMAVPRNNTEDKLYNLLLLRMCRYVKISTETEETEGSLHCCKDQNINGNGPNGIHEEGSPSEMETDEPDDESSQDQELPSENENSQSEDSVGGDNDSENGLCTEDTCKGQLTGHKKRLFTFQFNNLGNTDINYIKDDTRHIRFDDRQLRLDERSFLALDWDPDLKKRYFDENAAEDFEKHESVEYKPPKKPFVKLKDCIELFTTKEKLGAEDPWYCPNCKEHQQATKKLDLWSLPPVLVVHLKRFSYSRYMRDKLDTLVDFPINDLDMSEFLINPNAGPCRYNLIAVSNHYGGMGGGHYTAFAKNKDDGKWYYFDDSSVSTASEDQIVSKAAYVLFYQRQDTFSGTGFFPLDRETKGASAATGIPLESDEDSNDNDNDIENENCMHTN
Outline: as §1

USP16 = USP16 (UniProt Q9Y5T5)
Outline: as §1

Measured: log2 ratio of Biotin-Ahx-Ub-VS probe labelling

Sequence of UCHL1 (P09936 whole entry, looked up): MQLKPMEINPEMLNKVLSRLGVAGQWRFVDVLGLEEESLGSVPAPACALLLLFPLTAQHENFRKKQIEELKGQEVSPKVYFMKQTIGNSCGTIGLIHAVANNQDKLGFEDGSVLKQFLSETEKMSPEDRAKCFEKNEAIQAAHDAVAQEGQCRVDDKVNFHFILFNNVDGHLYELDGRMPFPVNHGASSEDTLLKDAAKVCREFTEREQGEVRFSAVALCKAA
Sequence of USP10 (Q14694 whole entry): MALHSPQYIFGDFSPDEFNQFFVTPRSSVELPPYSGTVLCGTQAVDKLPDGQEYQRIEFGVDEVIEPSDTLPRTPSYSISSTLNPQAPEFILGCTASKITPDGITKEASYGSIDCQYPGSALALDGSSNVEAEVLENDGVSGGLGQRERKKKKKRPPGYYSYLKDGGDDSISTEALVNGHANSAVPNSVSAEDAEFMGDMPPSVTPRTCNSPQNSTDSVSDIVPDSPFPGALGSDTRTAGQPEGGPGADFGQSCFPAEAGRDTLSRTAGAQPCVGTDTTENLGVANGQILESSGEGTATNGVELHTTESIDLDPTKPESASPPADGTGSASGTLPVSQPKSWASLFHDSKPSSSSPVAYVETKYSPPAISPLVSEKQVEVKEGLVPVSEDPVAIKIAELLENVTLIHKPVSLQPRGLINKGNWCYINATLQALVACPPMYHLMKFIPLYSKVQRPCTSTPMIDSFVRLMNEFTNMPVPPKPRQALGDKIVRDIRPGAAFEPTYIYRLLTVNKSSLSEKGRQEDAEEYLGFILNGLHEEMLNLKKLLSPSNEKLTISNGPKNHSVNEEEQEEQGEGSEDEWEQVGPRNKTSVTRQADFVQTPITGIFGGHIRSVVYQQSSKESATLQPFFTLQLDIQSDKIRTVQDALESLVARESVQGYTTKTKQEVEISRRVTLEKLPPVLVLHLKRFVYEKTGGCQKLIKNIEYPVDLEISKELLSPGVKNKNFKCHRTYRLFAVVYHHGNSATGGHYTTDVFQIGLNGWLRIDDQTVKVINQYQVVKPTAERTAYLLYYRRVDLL
Sequence of USP16 (Q9Y5T5 whole entry, looked up): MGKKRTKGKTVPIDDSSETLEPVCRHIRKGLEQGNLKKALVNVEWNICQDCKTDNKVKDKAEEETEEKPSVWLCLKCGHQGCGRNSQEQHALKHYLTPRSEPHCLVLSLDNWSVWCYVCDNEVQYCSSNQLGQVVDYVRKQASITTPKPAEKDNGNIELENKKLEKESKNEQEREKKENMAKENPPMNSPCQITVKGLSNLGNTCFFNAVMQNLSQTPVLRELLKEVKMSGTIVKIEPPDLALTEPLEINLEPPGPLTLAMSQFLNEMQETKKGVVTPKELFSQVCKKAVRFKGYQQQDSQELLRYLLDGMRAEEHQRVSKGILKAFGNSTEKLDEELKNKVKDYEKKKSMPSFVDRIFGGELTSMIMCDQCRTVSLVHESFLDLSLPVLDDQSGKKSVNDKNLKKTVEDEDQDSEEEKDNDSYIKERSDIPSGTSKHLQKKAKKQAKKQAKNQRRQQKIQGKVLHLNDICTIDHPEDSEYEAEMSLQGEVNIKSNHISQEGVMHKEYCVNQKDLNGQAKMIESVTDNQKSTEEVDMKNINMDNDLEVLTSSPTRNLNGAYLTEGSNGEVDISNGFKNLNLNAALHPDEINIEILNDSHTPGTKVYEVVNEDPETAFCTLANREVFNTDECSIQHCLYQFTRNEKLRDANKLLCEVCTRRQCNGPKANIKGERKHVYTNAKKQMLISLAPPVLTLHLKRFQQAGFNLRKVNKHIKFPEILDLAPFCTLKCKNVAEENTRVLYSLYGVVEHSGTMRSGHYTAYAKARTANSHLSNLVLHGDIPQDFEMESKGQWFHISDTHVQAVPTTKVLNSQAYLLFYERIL

O=C(CCl)N1c2ccccc2NC(=O)C12CCCC2
inactive: OTUD6B -0.0738 | OTUD7B -0.0903 | PRPF8 -0.16 | PSMD7 0.0949 | UCHL1 -0.493 | UCHL3 0.749 | UCHL5 -0.148 | USP10 -0.393 | USP15 0.113 | USP16 0.103
